Data published in PubChem BioAssay.
Values joined by “and” are separate entries in the source; they are usually repeats but may differ in a detail not shown here. Identical values can stand only once. Inconclusive results are not listed. Active and inactive are the calls of the source.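 How the source made its calls, unless noted: active means normalized viability below 100% at a tested concentration; inactive means the rest.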

Tests used:
[1] = growth inhibition of DIPG glioma cells, dose response, cell-based, SU-DIPG-XVII, MIPE5.0, CellTiter-Glo, qHTS (AID 1347060; cut-off not given, nearly all actives have AC50 up to about 26 µM;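 on AC50: cells exposed to compound for 48 hours before viability readout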); details: SU-DIPG-XVII viability, CellTiter-Glo ATP luminescence
[2] = growth inhibition of DIPG glioma cells, dose response, cell-based, SU-DIPG-XIII, MIPE4.0, CellTiter-Glo, qHTS (AID 1347061; cut-off not given, nearly all actives have AC50 up to about 37 µM;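 further: cells exposed to compound for 48 hours before readout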); details: SU-DIPG-XIII viability, CellTiter-Glo ATP luminescence
[3] = growth inhibition of DIPG glioma cells, dose response, cell-based, JHH-DIPG-1, MIPE4.0, CellTiter-Glo, qHTS (AID 1347062; cut-off not given, nearly all actives have AC50 up to about 27 µM;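 on AC50: cells exposed to compound for two days before readout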); details: JHH-DIPG-1 viability, CellTiter-Glo ATP luminescence
[4] = growth inhibition of DIPG glioma cells, dose response, cell-based, SU-DIPG-IV, MIPE4.0, CellTiter-Glo, qHTS (AID 1347063; cut-off not given, nearly all actives have AC50 up to about 30 µM;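 further: compound exposure lasted 48 hours before the viability readout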); details: SU-DIPG-IV viability, CellTiter-Glo ATP luminescence
[5] = viability loss in pontine glioma line – cell-based, SU-DIPG-XXV, MIPE5.0, CellTiter-Glo, qHTS, dose response (AID 1347065; cut-off not given, nearly all actives have AC50 up to about 26 µM;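 further: cells exposed to compound for 48 hours before ATP readout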); details: CellTiter-Glo ATP luminescence
[6] = SU-DIPG-VI glioma cell viability, MIPE4.0 library, CellTiter-Glo luminescence, qHTS (AID 1347066; cut-off not given, nearly all actives have AC50 up to about 30 µM;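 further: cells exposed to compound for 48 hours before readout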); details: CellTiter-Glo ATP luminescence
[7] = SU-DIPG-XXV glioma cell viability, MIPE5.0 library, qHTS (AID 1347068; cut-off not given, nearly all actives have IC50 up to about 30 µM;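 on IC50: cells exposed to compound for 48 hours before viability readout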)
[8] = sensitizers of A549 cells to miR-34 induction, primary screen, imaging, A549 dox-inducible miR-34, nuclei and caspase counts (AID 1347080;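 active means compounds whose cell count with miR-34 switched on is under 0.7 times the count with it off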); details: A549 miR-34 inducible, Hoechst nuclei count, 48 h
[9] = survival rescue of mitochondrial mutant cells in low glucose, primary screen, MELAS cybrids, Rieske KO mouse fibroblasts, CellTiter-Glo (AID 1508586;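 active means mean z-score across replicates of 1.96 or higher in either the MELAS or the Rieske mutant cell line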;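 further: z relative to plate mean and SD of compound and empty wells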)
[10] = ovarian cancer cell viability with rucaparib, profiling panel, oncology-focused library, rucaparib conditional (AID 1508598); details: patient-derived ovarian cancer cells, CellTiter-Glo viability, 144 h, stronger effect = lower value
[11] = JHH-DIPG-1 glioma cell viability, MIPE5.0 library, CellTiter-Glo luminescence, qHTS (AID 1347067; cut-off not given, nearly all actives have AC50 up to about 26 µM;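 further: cells exposed to compound for 48 hours before readout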); details: JHH-DIPG-1 glioma viability, CellTiter-Glo ATP luminescence
[12] = modifiers of HSF1 nuclear foci, imaging, Selleck Cancer Library (AID 1347162; in the data active means plate-normalised HSF1 focus index below about 0.46); details: human cells, at 10 µM; SSMD: measured here: HSF1 foci SSMD mean; cell count: measured here: cell number; plate-normalised HSF1 focus index: stronger effect = lower value
[13] = at 0.000305 µM, OCI-C5x cells, with rucaparib 10 µM, 100% = cells with rucaparib alone
[14] = at 0.000305 µM, OCI-C5x cells, without rucaparib
[15] = at 0.000305 µM, OCI-P5x cells, with rucaparib 20 µM, 100% = cells with rucaparib alone
[16] = at 0.000305 µM, OCI-P5x cells, without rucaparib
[17] = at 0.00122 µM, OCI-C5x cells, with rucaparib 10 µM, 100% = cells with rucaparib alone
[18] = at 0.00122 µM, OCI-C5x cells, without rucaparib
[19] = at 0.00122 µM, OCI-P5x cells, with rucaparib 20 µM, 100% = cells with rucaparib alone
[20] = at 0.00122 µM, OCI-P5x cells, without rucaparib
[21] = at 0.00488 µM, OCI-C5x cells, with rucaparib 10 µM, 100% = cells with rucaparib alone
[22] = at 0.00488 µM, OCI-C5x cells, without rucaparib
[23] = at 0.00488 µM, OCI-P5x cells, with rucaparib 20 µM, 100% = cells with rucaparib alone
[24] = at 0.00488 µM, OCI-P5x cells, without rucaparib
[25] = at 0.0195 µM, OCI-C5x cells, with rucaparib 10 µM, 100% = cells with rucaparib alone
[26] = at 0.0195 µM, OCI-C5x cells, without rucaparib
[27] = at 0.0195 µM, OCI-P5x cells, with rucaparib 20 µM, 100% = cells with rucaparib alone
[28] = at 0.0195 µM, OCI-P5x cells, without rucaparib
[29] = at 0.0781 µM, OCI-C5x cells, with rucaparib 10 µM, 100% = cells with rucaparib alone
[30] = at 0.0781 µM, OCI-C5x cells, without rucaparib
[31] = at 0.0781 µM, OCI-P5x cells, with rucaparib 20 µM, 100% = cells with rucaparib alone
[32] = at 0.0781 µM, OCI-P5x cells, without rucaparib
[33] = at 0.313 µM, OCI-C5x cells, with rucaparib 10 µM, 100% = cells with rucaparib alone
[34] = at 0.313 µM, OCI-C5x cells, without rucaparib
[35] = at 0.313 µM, OCI-P5x cells, with rucaparib 20 µM, 100% = cells with rucaparib alone
[36] = at 0.313 µM, OCI-P5x cells, without rucaparib
[37] = at 1.25 µM, OCI-C5x cells, with rucaparib 10 µM, 100% = cells with rucaparib alone
[38] = at 1.25 µM, OCI-C5x cells, without rucaparib
[39] = at 1.25 µM, OCI-P5x cells, with rucaparib 20 µM, 100% = cells with rucaparib alone
[40] = at 1.25 µM, OCI-P5x cells, without rucaparib
[41] = at 5 µM, OCI-C5x cells, with rucaparib 10 µM, 100% = cells with rucaparib alone
[42] = at 5 µM, OCI-C5x cells, without rucaparib
[43] = at 5 µM, OCI-P5x cells, with rucaparib 20 µM, 100% = cells with rucaparib alone
[44] = at 5 µM, OCI-P5x cells, without rucaparib

C=C(c1ccc(C(=O)O)cc1)c1cc2c(cc1C)C(C)(C)CCC2(C)C
6410 and 6330: cell count ([8]; measured here: total cells with miR-34 induction, stronger effect = lower value)
inactive: outcome [2] | outcome [3] | outcome [4] | outcome [6] | outcome [7] | fold change ([8]; stronger effect = lower value, cell number ratio, induced over uninduced) 0.951 and 0.85 | z-score ([9]; MELAS cybrid survival, CellTiter-Glo 48 h, stronger effect = higher value) 0.149 and 0.79 | viability [10, 13] 115% | viability [10, 14] 109% | viability [10, 16] 106% | viability [10, 17] 116% | viability [10, 18] 109% | viability [10, 20] 111% | viability [10, 21] 112% | viability [10, 22] 120% | viability [10, 23] 108% | viability [10, 24] 120% | viability [10, 25] 108% | viability [10, 26] 119% | viability [10, 27] 113% | viability [10, 28] 124% | viability [10, 29] 106% | viability [10, 30] 106% | viability [10, 31] 112% | viability [10, 32] 125% | viability [10, 33] 103% | viability [10, 34] 122% | viability [10, 35] 115% | viability [10, 36] 130% | viability [10, 38] 122% | viability [10, 39] 117% | viability [10, 40] 126% | viability [10, 41] 101% | viability [10, 42] 128% | viability [10, 43] 116% | viability [10, 44] 125%
0.712 and -0.251: z-score ([9]; Rieske KO mouse fibroblast survival, CellTiter-Glo 72 h)
6740 and 7440: cell count ([8]; measured here: total cells without miR-34 induction)
active: AC50 [1] 23.5 µM | AC50 [5] 0.118 µM | viability [10, 15] 90.9% | viability [10, 19] 96% | viability [10, 37] 98%
1.39 and 1.44: fold change ([8]; measured here: relative caspase fold change +Dox/-Dox)

C1Cc2[nH]nc(-c3nn[nH]n3)c2C1
inactive: outcome [1] | outcome [2] | outcome [3] | outcome [4] | outcome [5] | outcome [6] | outcome [11] | outcome [7]

OC[C@H]1OC(O)C[C@@H](O)[C@@H]1O (some centres not stated)
inactive: outcome [1] | outcome [2] | outcome [3] | outcome [4] | outcome [5] | outcome [6] | outcome [11] | outcome [7]

NC[C@H]1O[C@H](O[C@@H]2[C@H](O)[C@@H](O[C@H]3O[C@H](CO)[C@@H](O)[C@H](N)[C@H]3O)[C@H](N)C[C@@H]2N)[C@H](O)[C@@H](O)[C@@H]1O
inactive: outcome [1] | outcome [2] | outcome [3] | outcome [4] | outcome [5] | outcome [6] | outcome [11] | outcome [7]

Cc1ccc(C(=O)N(CCCN)[C@@H](c2oc3cc(Cl)ccc3c(=O)c2Cc2ccccc2)C(C)C)cc1
6430: cell count [12]
0.849: SSMD [12]
inactive: outcome [2] | plate-normalised HSF1 focus index [12] 1.05
active: AC50 [1] 0.0332 µM | AC50 [3] 14.8 µM | AC50 [4] 29.6 µM | AC50 [5] 0.0118 µM | AC50 [6] 8.33 µM | AC50 [11] 1.66 µM | IC50 [7] 0.0417 µM | viability [10, 13] 50.8% | viability [10, 14] 63.1% | viability [10, 15] 62% | viability [10, 16] 22.5% | viability [10, 17] 56.4% | viability [10, 18] 61.8% | viability [10, 19] 50.3% | viability [10, 20] 19.3% | viability [10, 21] 54.9% | viability [10, 22] 63.8% | viability [10, 23] 58.3% | viability [10, 24] 18.4% | viability [10, 25] 57.6% | viability [10, 26] 55.3% | viability [10, 27] 55.3% | viability [10, 28] 19.7% | viability [10, 29] 54.6% | viability [10, 30] 50.1% | viability [10, 31] 51.5% | viability [10, 32] 20.3% | viability [10, 33] 54.9% | viability [10, 34] 50.6% | viability [10, 35] 55.7% | viability [10, 36] 19.2% | viability [10, 37] 49.2% | viability [10, 38] 49% | viability [10, 39] 48.4% | viability [10, 40] 17.8% | viability [10, 41] 4.98% | viability [10, 42] 4.99% | viability [10, 43] 0.708% | viability [10, 44] 6.42%
